Values joined by “and” are separate entries in the source; they are usually repeats but may differ in a detail not shown here. Equal values may be shown once. A structure can be active in one record and inactive in another. Active and inactive are the calls of the source. The calls were made as follows: active = hit-call score of the fitted dose curve at least 0.9, where 1 is the maximum; inactive = score below 0.9.
Key:
[1] = read-out: Urokinase-type plasminogen activator receptor (uPAR), PLAUR (gene 5329); assay: BSK_4H_uPAR: BioMAP Diversity Plus: 4H Assay for Urokinase-type plasminogen activator receptor (uPAR) Biomarker Activity (AID 2283030); conditions: primary human endothelial cells (HUVEC); actives raise or lower the signal
How it was run: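 Primary human umbilical vein endothelial cells were exposed to chemical for 24 h before cell-surface uPAR was quantified by ELISA. Activity was fitted bidirectionally against the DMSO negative control baseline.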

[2] = read-out: Vascular endothelial growth factor receptor 2 (Homo sapiens) (UniProt P35968); assay: BSK_4H_VEGFRII: BioMAP Diversity Plus: 4H Assay for Vascular endothelial growth factor receptor 2 (VEGFR2) Biomarker Activity (AID 2283031); conditions: primary human endothelial cells (HUVEC); actives raise or lower the signal;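 as to AC50: cell-surface VEGFR2 protein level quantified by ELISA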
How it was run: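 Primary human umbilical vein endothelial cells in the BioMAP 4H system were dosed with test chemical, and 24 h later VEGFRII was measured by ELISA. Activity was fitted bidirectionally against DMSO as negative control and baseline.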

[3] = read-out: Human Leukocyte Antigen - DR isotype (HLADR), HLA-DRA (gene 3122); assay: BSK_BE3C_HLADR: BioMAP Diversity Plus: BE3C Assay for Human Leukocyte Antigen - DR isotype (HLADR) Biomarker Activity (AID 2283032); conditions: primary human bronchial epithelial cells; actives raise or lower the signal
How it was run: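 Human primary bronchial epithelial cells in the BE3C system were exposed to chemicals for 24 h, after which HLA-DR levels were quantified by ELISA. Activity was fitted bidirectionally, gain or loss of signal, against DMSO as negative control and baseline.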

[4] = read-out: Vascular cell adhesion molecule 1 (VCAM1), VCAM1 (gene 7412); assay: BSK_4H_VCAM1: BioMAP Diversity Plus: 4H Assay for Vascular cell adhesion molecule 1 (VCAM1) Biomarker Activity (AID 2283033); conditions: primary human endothelial cells (HUVEC); actives raise or lower the signal
How it was run: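 Primary human umbilical vein endothelial cells were exposed to chemicals for 24 h, after which VCAM-1 was quantified by ELISA. Responses were fitted bidirectionally against DMSO as negative control and activity baseline.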

[5] = read-out: Interferon-gamma inducible Protein 10 (IP10), CXCL10 (gene 3627); assay: BSK_BE3C_IP10: BioMAP Diversity Plus: BE3C Assay for Interferon-gamma inducible Protein 10 (IP10) Biomarker Activity (AID 2283034); conditions: primary human bronchial epithelial cells; actives raise or lower the signal
How it was run: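 Human primary bronchial epithelial cells were exposed to chemicals for 24 hours, after which IP-10 levels were measured by ELISA. Data were fitted bidirectionally against DMSO, which served as the negative control and activity baseline.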

[6] = read-out: Monokine induced gamma interferon (MIG), CXCL9 (gene 4283); assay: BSK_BE3C_MIG: BioMAP Diversity Plus: BE3C Assay for Monokine induced gamma interferon (MIG) Biomarker Activity (AID 2283035); conditions: primary human bronchial epithelial cells; actives raise or lower the signal;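 also: MIG protein measured by ELISA in BE3C cultures after 24 h of dosing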
How it was run: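 MIG level was determined by ELISA after 24 h chemical treatment of primary human bronchial epithelial cells. Values were fitted bidirectionally with DMSO as the negative control and activity baseline.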

[7] = read-out: Plasminogen activator inhibitor-1 (PAI1), SERPINE1 (gene 5054); assay: BSK_BE3C_PAI1: BioMAP Diversity Plus: BE3C Assay for Plasminogen activator inhibitor-1 (PAI1) Biomarker Activity (AID 2283037); conditions: primary human bronchial epithelial cells; actives raise or lower the signal
How it was run: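 Human primary bronchial epithelial cells were exposed to chemical for 24 h, then PAI-1 was quantified by ELISA. Activity was fitted bidirectionally relative to the DMSO negative control baseline.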

[8] = read-out: urokinase plasminogen activator (uPA), PLAU (gene 5328); assay: BSK_BE3C_uPA: BioMAP Diversity Plus: BE3C Assay for urokinase plasminogen activator (uPA) Biomarker Activity (AID 2283038); conditions: primary human bronchial epithelial cells; actives raise or lower the signal;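 also: uPA protein level quantified by ELISA in cell cultures; uPA read one day after compound addition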
How it was run: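 Human primary bronchial epithelial cells were exposed to chemical for 24 h, then uPA levels were measured by ELISA. Responses were fitted bidirectionally against DMSO as negative control and baseline. Parallel SRB staining of total protein gauged overt cytotoxicity.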

[9] = read-out: Urokinase-type plasminogen activator receptor (uPAR), PLAUR (gene 5329); assay: BSK_BE3C_uPAR: BioMAP Diversity Plus: BE3C Assay for Urokinase-type plasminogen activator receptor (uPAR) Biomarker Activity (AID 2283039); conditions: primary human bronchial epithelial cells; actives raise or lower the signal;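 also: cells exposed to compound for one day before measurement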
How it was run: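 Primary human bronchial epithelial cells were dosed with chemical and harvested 24 h later; uPAR was quantified by ELISA. Activity was fitted bidirectionally against DMSO as negative control and baseline.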

[10] = read-out: Interleukin-6 (IL6), IL6 (gene 3569); assay: BSK_CASM3C_IL6: BioMAP Diversity Plus: CASM3C Assay for Interleukin-6 (IL6) Biomarker Activity for (AID 2283040); conditions: primary human coronary artery smooth muscle cells; actives raise or lower the signal
[11] = read-out: Tissue plasminogen activator (tPA), PLAT (gene 5327); assay: BSK_BE3C_tPA: BioMAP Diversity Plus: BE3C Assay for Tissue plasminogen activator (tPA) Biomarker Activity (AID 2283041); conditions: primary human bronchial epithelial cells; actives raise or lower the signal
How it was run: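 Human primary bronchial epithelial cells were dosed with chemical and tPA biomarker levels measured by ELISA 24 hours later. Activity was fitted bidirectionally against DMSO as negative control and baseline.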

[12] = read-out: Interleukin-8 (IL8), CXCL8 (gene 3576); assay: BSK_CASM3C_IL8: BioMAP Diversity Plus: CASM3C Assay for Interleukin-8 (IL8) Biomarker Activity (AID 2283042); conditions: primary human coronary artery smooth muscle cells; actives raise or lower the signal;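 also: IL-8 protein level quantified by ELISA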
[13] = read-out: Human Leukocyte Antigen - DR isotype (HLADR), HLA-DRA (gene 3122); assay: BSK_CASM3C_HLADR: BioMAP Diversity Plus: CASM3C Assay for Human Leukocyte Antigen - DR isotype (HLADR) Biomarker Activity (AID 2283043); conditions: primary human coronary artery smooth muscle cells; actives raise or lower the signal;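 also: cell-surface HLA-DR protein level quantified by ELISA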
[14] = read-out: Macrophage colony-stimulating factor (MCSF), CSF1 (gene 1435); assay: BSK_CASM3C_MCSF: BioMAP Diversity Plus: CASM3C Assay for Macrophage colony-stimulating factor (MCSF) Biomarker Activity (AID 2283044); conditions: primary human coronary artery smooth muscle cells; actives raise or lower the signal;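 also: M-CSF protein amount quantified by ELISA after 24 h exposure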
[15] = read-out: Low-density lipoprotein receptor (LDLR), LDLR (gene 3949); assay: BSK_CASM3C_LDLR: BioMAP Diversity Plus: CASM3C Assay for Low-density lipoprotein receptor (LDLR) Biomarker Activity (AID 2283045); conditions: primary human coronary artery smooth muscle cells; actives raise or lower the signal;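 also: LDLR protein level on the cell surface quantified by ELISA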
[16] = read-out: Monocyte Chemoattractant Protein-1 (MCP1), CCL2 (gene 6347); assay: BSK_CASM3C_MCP1: BioMAP Diversity Plus: CASM3C Assay for Monocyte Chemoattractant Protein-1 (MCP1) Biomarker Activity (AID 2283046); conditions: primary human coronary artery smooth muscle cells; actives raise or lower the signal;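 also: MCP-1 level quantified by ELISA 24 h after dosing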
[17] = BSK_CASM3C_Proliferation: Cell Proliferation Assessment in the BioMAP Diversity Plus: CASM3C Assay (AID 2283047); conditions: primary human coronary artery smooth muscle cells;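 also: sulforhodamine B total protein stain as relative cell number at 560 nm; sub-confluent cells exposed 48 h before staining; fitted both ways against DMSO so gain or loss of cell number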
[18] = read-out: Monokine induced gamma interferon (MIG), CXCL9 (gene 4283); assay: BSK_CASM3C_MIG: BioMAP Diversity Plus: CASM3C Assay for Monokine induced gamma interferon (MIG) Biomarker Activity (AID 2283048); conditions: primary human coronary artery smooth muscle cells; actives raise or lower the signal
[19] = read-out: serum amyloid A (SAA), SAA1 (gene 6288); assay: BSK_CASM3C_SAA: BioMAP Diversity Plus: CASM3C Assay for serum amyloid A (SAA) Biomarker Activity (AID 2283049); conditions: primary human coronary artery smooth muscle cells; actives raise or lower the signal;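 also: SAA protein level quantified by ELISA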
[20] = read-out: Transforming growth factor beta 1 (TGFb1), TGFB1 (gene 7040); assay: BSK_BE3C_TGFb1: BioMAP Diversity Plus: BE3C Assay for Transforming growth factor beta 1 (TGFb1) Biomarker Activity (AID 2283036); conditions: primary human bronchial epithelial cells; actives raise or lower the signal
How it was run: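 Human primary bronchial epithelial cells (BE3C system) were dosed with chemical and TGF-b1 levels measured by ELISA at 24 h. Activity was fitted bidirectionally relative to DMSO negative control as baseline.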

Measured: AC50

FC(F)(F)C(F)(F)C(F)(F)C(F)(F)C(F)(F)C(F)(F)CCS
not listed: [20]
inactive: all other assays above

O=C(CC(=O)C(F)(F)C(F)(F)F)C(F)(F)F
not listed: [6] | [20]
inactive: all other assays above

FC(F)(F)C(F)(F)C(F)(F)C(F)(F)CCI
inactive: [1] | [2] | [3] | [4] | [5] | [7] | [8] | [9] | [10] | [11] | [12] | [13] | [14] | [15] | [16] | [17] | [18] | [19]
active: [18] 18.7 µM

O=C(O)C=C(C(F)(F)F)C(F)(F)F
active: [4] 15.2 µM and 5.95 µM | [10] 13.2 µM and 1.37 µM | [11] 8.7 µM and 1.53 µM | [13] 9.93 µM and 597 nM | [17] 30 µM | [18] 27.4 µM and 220 nM
not listed: [6] | [20]
inactive: all other assays above

CCc1ccc(C(c2ccc(CC)cc2)C(Cl)Cl)cc1
active: [1] 32.3 µM | [2] 13.1 µM | [3] 13.6 µM | [4] 28.5 µM | [5] 20 µM | [7] 20 µM | [11] 14.1 µM
not listed: [6]
inactive: all other assays above

O=C(O)C(F)(F)C(F)(F)C(F)(F)C(F)(F)F
not listed: [6] | [20]
inactive: all other assays above

C=C(C)C(=O)OCC(F)(F)C(F)(F)C(F)(F)F
not listed: [6] | [20]
inactive: all other assays above

FC(F)(F)C(F)(F)C(F)(F)C(F)(F)C(F)(F)C(F)(F)C(F)(F)Br
not listed: [6] | [20]
inactive: all other assays above

C=CC/C=C/C/C=C/C/C=C/C
active: [17] 0.108 µM
not listed: [6]
inactive: all other assays above

OCC(F)(F)C(F)(F)C(F)(F)C(F)(F)C(F)(F)C(F)F
not listed: [20]
inactive: all other assays above

OCC(F)(F)C(F)(F)C(F)(F)F
not listed: [6] | [20]
inactive: all other assays above

O=S(=O)(OCCOC(F)(F)F)C(F)(F)F
not listed: [6] | [20]
inactive: all other assays above

O=C(O)C(F)(OC(F)(F)C(F)(OC(F)(F)C(F)(F)C(F)(F)F)C(F)(F)F)C(F)(F)F (stereo not drawn)
not listed: [6] | [20]
inactive: all other assays above

O=C(O)C(F)(F)C(F)(F)F
not listed: [6] | [20]
inactive: all other assays above

C=CC(=O)OCC(F)(F)C(F)(F)C(F)(F)C(F)(F)C(F)(F)C(F)(F)C(F)(F)F
not listed: [6] | [20]
inactive: all other assays above

FC(F)(F)C(F)(F)C(F)(F)CI
not listed: [6] | [20]
inactive: all other assays above

— PubChem BioAssay (EPA / NIEHS)
